Sampled rows, rich in hits. Any-hit rate of the full collection: about 21%.
Pf growth 96h – inhibits malaria parasite growth, 96 h; P. falciparum luciferase reporter growth, 96 h; Potency, µM (doses to about 28.7 µM), without a hit: top-dose activity change, negative = inhibition, hits mostly inhibitors; 6.9% of 320,000 active; AID 504834; also: potency is read from the fitted curve at half-maximal effect; % is scaled to controls: 0 for no effect and ±100 for the full control effect
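Two-generation exposure (96 h) targets delayed-death phenotype. Reporter parasites carrying integrated firefly luciferase, in red cells at 2% hematocrit and 0.05% parasitemia final, kept at 37 C, 5% CO2; luminescence loss indicates inhibition.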
NS1 inh – inhibitors of influenza NS1 protein function. Potency, µM (titrated, usually from 46.1 µM), for the others: at the highest dose activity, positive = more growth. 0.4% of 270,000 active; calls by dose curve; also: potency is read from the fitted curve at half-maximal effect; actives are rising curves; nearly all actives have a fitted effect of over 50% in size
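Read-out: OD600 growth recovery of NS1-expressing budding yeast. Cells grown overnight at 30C in -URA glucose medium, washed, resuspended and diluted 1:100 in 2% galactose assay medium, pH 6.0. Same strain lacking NS1 served as positive control.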
Sm TGR block – blocks Schistosoma mansoni thioredoxin glutathione reductase; Q962Y6; purified TGR, DTNB reduction, TNB absorbance 405 nm; Potency, µM (titrated, usually from 114 µM), inactives show top-dose activity change, negative = inhibition, usual class: inhibitors; 3% of 360,000 active; AID 485364; also: potency is read from the fitted curve at half-maximal effect; % is scaled to controls: 0 for no effect and ±100 for the full control effect; nearly all actives have a fitted effect of over 60% in size
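Kinetic colorimetric format: TGR-catalysed, NADPH-driven DTNB reduction monitored via TNB absorbance. Enzyme dispensed at 20 nM; compound exposure 15 min at room temperature before reaction start.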
Pf growth 48h – inhibits P. falciparum growth in the first generation, 48 h; P. falciparum luciferase growth in erythrocytes, 48 h; Potency, µM (doses to about 28.7 µM), for the others: top-dose activity change, negative = inhibition, usual class: inhibitors; 5.9% of 310,000 active; AID 504832; also: potency is read from the fitted curve at half-maximal effect; % is scaled to controls: 0 for no effect and ±100 for the full control effect
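Luciferase-expressing parasites in RBCs, 2% Hct / 0.1% parasitemia final; RPMI 1640 + 0.5% Albumax; 37 C, 5% CO2, one generation; luminescence read-out, lower signal = inhibition.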
Shiga inhibitor – inhibitors of Shiga toxin in Vero cells; Vero cells, Shiga toxin protein synthesis inhibition reporter; inhibition, % at 38.7 µM; 9.2% of 290,000 active; AID 2315; in the data active = inhibition mostly above about 28%, no sharp cut-off; inactive = mostly below about 43%; also: 0% is about no effect
Cycloheximide cs – counter-screen hit for Shiga toxin inhibitors, cycloheximide; cell reporter, cycloheximide protein synthesis inhibition counterscreen; max response, %; 12% of 300,000 active; AID 2314; in the data active = max response mostly above about 13%, no sharp cut-off; inactive = mostly below about 14%; also: read at 38.3 µM for the half of the compounds with a filed dose; 0% is about no effect
Starred values were filed as active, the others as inactive; i = inactive; ? = inconclusive; . = no result shown; [ ] = dose if it differs, or a comment. Unless noted, calls follow the shape of the dose curve; as a rule, active = well fitted curve in the direction sought with a large enough effect; inconclusive = small, poorly fitted or top-dose-only effect, or another doubt; inactive = no such curve, though single readings can be large; an effect the other way counts as inactive or inconclusive.

SMILES	Pf growth 96h	NS1 inh	Sm TGR block	Pf growth 48h	Shiga inhibitor	Cycloheximide cs
O=C(/C=C/c1cccc([N+](=O)[O-])c1)NC(=S)Nc1cccc(NC(=O)c2ccccc2Cl)c1	3%	25%	8%	13µM*	-16	-5
CCC(Oc1ccccc1)C(=O)NC1CCCCCC1 (centres undefined)	?	-6%	20%	-16%	-7	-1
CCOC(=O)N1CCC(NC(=O)c2ccc(CO)c(C(=O)NC3CCN(C(=O)OCC)CC3)c2)CC1	?	.	?	?	15	-2
CCN(CC)c1ccc(NC(=O)c2ccccc2F)cc1	46%	8%	3%	41%	71*	38*
COc1ccc(-c2onc(C)c2C)cc1S(=O)(=O)NCC1CCN(Cc2cc(C)ccc2C)CC1	.	.	-1%	.	.	.
Cc1cc(C(=O)COC(=O)C2CCN(C(=O)c3ccc(Cl)cc3)CC2)c(C)n1CC1CCCO1 (centres undefined)	-18%	.	?	-4%	100*	66*
CCn1c2ccccc2c2cc(N=C3SC(CC(=O)Nc4ccccc4)C(=O)N3C)ccc21 (centres undefined)	?	8%	9%	?	-3	-2
O=C(NCC1CCCCC1)c1ccc(Cl)c(S(=O)(=O)N2CCOCC2)c1	?	.	-3%	?	.	.
NNC(=O)c1csc(-c2cccc(C(F)(F)F)c2)n1	?	.	4%	-3%	-15	3
Cc1cccc(N(CC(=O)NCCSCc2ccc(Cl)cc2)S(C)(=O)=O)c1C	.	.	-13%	.	.	.
Cc1cc2c(cc1S(=O)(=O)Nc1cccc(C(F)(F)F)c1)OCCN2C	.	.	5%	.	.	.
CCCOc1ccc(C(=O)NCc2ccco2)cc1	?	-63%	1%	?	74*	35*
Cc1ccc(NS(=O)(=O)c2cccc(C(=O)N/N=C/c3ccc4c(c3)OCCO4)c2)c(C)c1	?	37%	9%	12%	30	14*
O=c1c(-c2ccccc2)n[nH]c2ccccc12	.	-143%	12%	26%	72*	74*
CCCS(=O)(=O)c1nc(S(=O)(=O)c2ccc(C)cc2)c(N2CCCC2)s1	.	4%	-2%	12µM*	-11	1
CC1=C(C(=O)Nc2c(C)cc(C)cc2C)C2(CCN(C(C)C)CC2)OC1=O	.	.	25%	.	.	.
O=C(NC1CCCCC1)c1cccc(OCc2ccccc2)c1	?	-10%	-4%	-21%	16	11
Nc1cccc(Nc2ncnc3ccccc23)c1	-21%	3%	4%	-3%	.	1
CCOC(=O)C(=Cc1ccc(-n2ccnc2)cc1)C(=O)OCC	?	.	13µM*	13µM*	-17	-8
CCOc1ccc(N(C(C)C(=O)NC2CCCCCC2)S(C)(=O)=O)cc1 (centres undefined)	15%	-12%	-5%	-28%	8	6
CS(=O)(=O)Nc1ccc(C(=O)Nc2ccccc2Cl)cc1	?	0%	.	19%	58	9
COc1cccc(NC(=O)Nc2ccc(Cc3ccncc3)cc2)c1	-25%	-10%	2%	4%	42	9
O=C1N=C(N2CCCCC2)S/C1=C/C1=Cc2ccccc2OC1	?	11%	?	19%	76*	37*
Cc1c(NS(=O)(=O)c2ccc(C(C)(C)C)cc2)c(=O)n(-c2ccccc2)n1C	.	.	-1%	.	.	.
CCC(C)NC(=O)c1c(C)oc2ncn(CC(C)C)c(=O)c12 (centres undefined)	.	.	-4%	.	.	.
SMILES	Pf growth 96h	NS1 inh	Sm TGR block	Pf growth 48h	Shiga inhibitor	Cycloheximide cs
CCN(CC)Cc1nc2c(c(=O)[nH]1)C(CC)(CC)Cc1ccccc1-2	-140%	14%	-18%	9.3µM*	-3	-2
COc1cc(C(=O)OCC(=O)c2cc(C)n(CC3CCCO3)c2C)cc(OC)c1C (centres undefined)	-8%	.	-17%	?	.	.
N#CCCN1CCN(C2=NC(=O)/C(=C\c3cccs3)S2)CC1	16%	.	-6%	?	29	21*
Cc1ccc(OCc2nnc(NC(=O)c3ccco3)s2)c(C)c1	1.9µM*	-8%	-5%	-3%	-14	-3
COc1ccc(/C=C/c2ccc3cccc(O)c3n2)cc1Br	0%	3%	-6%	?	115*	48*
COc1cc(CNC2CCCc3ccccc32)cc(OC)c1OC (centres undefined)	?	-4%	-17%	?	-5	-2
COC(=O)CSc1nn(-c2ccc(F)cc2)c(=S)s1	12%	.	11%	0%	-9	-3
CCN(CC)CCCNc1nc(SC)nc2sc3c(c12)CCN(C)C3	?	1%	1%	?	2	-2
COc1ccc(CNc2ccc(C)cc2)cc1Br	30%	13%	-3%	27%	43*	23*
CCOc1ccccc1N(CC(=O)NCCSc1ccccn1)S(=O)(=O)c1ccc(C)cc1	1%	-6%	6%	?	-5	-5
CC(=O)Nc1ccc(NC(=O)CSc2ccc(-c3ccco3)nn2)cc1	-53%[1.15 µM]	4%	8.9µM*	3%	8	-2
Cc1nc(-c2ccc(NC(=O)C3CC3)cc2)cs1	91%	-30%	-4%	95%	81*	23*
O=C(N/N=C/c1ccc(OC(=O)c2ccccc2Cl)cc1)c1cc(O)cc(O)c1	?	-11%	-2%	74%	28	11
CN(Cc1ccccc1)c1nc2c(c(=O)[nH]c(=O)n2C)n1C	1%	-7%	-7%	0%	-1	-3
O=C(CCc1cccc(Cl)c1)NC1CCCN(Cc2ccccc2F)C1 (centres undefined)	?	-9%	0%	?	-10	1
O=C1c2ccccc2NC(c2ccc(Cl)cc2Cl)N1Cc1ccccc1 (centres undefined)	?	18%	7%	.	23	18
CCCS(=O)(=O)c1c(S(=O)(=O)CCC)c2cc(C(C)(C)C)ccn2c1C(=O)c1ccccc1	.	.	-10%	.	.	.
O=C1CN(C(=O)/C=C/c2cc(Br)ccc2F)CCN1	8%	-4%	0%	20%	-7	-3
CC(NC(=O)c1cc(S(=O)(=O)N(C)C)ccc1N1CCCC1)C1CC2CCC1C2 (centres undefined)	?	.	3%	?	-19	-3
O=C(Nc1nnc(C23CC4CC(CC(C4)C2)C3)s1)c1ccco1	-30%	0%	?	200%	53*	35*
Cc1cnc(C(=O)Nc2ccc(N3CCCCC3)cc2)cn1	219%	.	4%	i	84*	32*
CCOC(=O)c1c(C)n(-c2ccc(OC)cc2)c2ccc(O)c(CN(C)C)c12	7.4µM*	6%	-10%	?	-7	-4
Cc1ccc(Cn2c(=O)c3cccnc3n(Cc3ccc(C)cc3)c2=O)cc1	.	.	-5%	.	.	.

Assay outcomes (PubChem BioAssay)
